According to PubChem BioAssay (EPA / NIEHS):
Inconclusive results are not listed. Active and inactive are the calls of the source. Rule for the calls, unless noted: active = hit-call score of the fitted dose curve at least 0.9, where 1 is the maximum; inactive = score below 0.9.

How the values were obtained:
[1] = target: human Vitamin D Receptor (VDR), VDR (gene 7421) (UniProt P11473); experiment: ATG_VDR_TRANS: Attagene TRANS-FACTORIAL HepG2 Assay for human Vitamin D Receptor (VDR) (AID 2283022; active = hit-call score of the fitted dose curve at least 0.9, where 1 is the maximum)
In short: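 HepG2 cells were transiently transfected with multiple GAL4-UAS reporter units, so signal reflects exogenous chimeric receptor-Gal4 activity. After 24 h compound exposure, reporter mRNA was measured by RT-PCR, fluorescent labelling and capillary electrophoresis, fitted for gain of signal versus DMSO.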

[2] = read-out: Monokine induced gamma interferon (MIG), CXCL9 (gene 4283); experiment: BSK_3C_MIG: BioMAP Diversity Plus: 3C Assay for Monokine induced gamma interferon (MIG) Biomarker Activity (AID 2283021); conditions: primary human endothelial cells (HUVEC); actives raise or lower the signal;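 for AC50: MIG protein level measured by immunoassay in the treated endothelial cultures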
In short: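 ELISA-measured MIG in dosed HUVEC 3C cultures at 24 h, analysed by bidirectional fitting with DMSO defining baseline activity.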

[3] = BSK_3C_SRB: Viability Assessment in the BioMAP Diversity Plus: 3C Assay (AID 2283023); conditions: primary human endothelial cells (HUVEC);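 note: fitted both ways against DMSO so a hit may be signal rise or drop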
In short: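 Primary human umbilical vein endothelial cells in the 3C system were read 24 h after compound dosing. Total protein was stained with 0.1% sulforhodamine B after 10% TCA fixation and read at 560 nm, with bidirectional fitting against DMSO as baseline.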

[4] = read-out: Matrix Metallopeptidase 1 (MMP1), MMP1 (gene 4312); experiment: BSK_BE3C_MMP1: BioMAP Diversity Plus: BE3C Assay for Matrix Metallopeptidase 1 (MMP1) Biomarker Activity (AID 2283024); conditions: primary human bronchial epithelial cells; actives raise or lower the signal
In short: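 In this multiplexed primary-cell system, human bronchial epithelium received chemicals for 24 h before an ELISA for MMP1. Values reflect bidirectional fits normalised to the DMSO baseline.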

[5] = BSK_3C_Vis: BioMAP Diversity Plus: 3C Assay for Morphology Visualization (AID 2283025); conditions: primary human endothelial cells (HUVEC);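 note: fitted both ways so gain or loss versus DMSO counts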;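 for AC50: light microscopy image of cell morphology used as background control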
In short: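 Light-microscopy morphology readout, 24 h exposure, human primary umbilical vein endothelium; analysed relative to DMSO with bidirectional fitting.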

[6] = read-out: Pselectin, SELP (gene 6403); experiment: BSK_4H_Pselectin: BioMAP Diversity Plus: 4H Assay for Pselectin Biomarker Activity (AID 2283026); conditions: primary human endothelial cells (HUVEC); actives raise or lower the signal
In short: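 Bidirectional fits against DMSO gave the endpoint. Cells: primary human umbilical vein endothelium, chemical-treated for 24 h before ELISA detection of P-selectin.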

[7] = BSK_4H_SRB: Viability Assessment in the BioMAP Diversity Plus: 4H Assay (AID 2283027); conditions: primary human endothelial cells (HUVEC);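 note: cells exposed to compound for 24 h before staining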;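 for AC50: curves fitted both ways versus DMSO so AC50 may be loss or gain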
In short: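 Cytotoxicity readout: sulforhodamine B (0.1%) staining of total protein after 10% TCA fixation, measured at 560 nm in human umbilical vein endothelium at 24 h. DMSO set the baseline; fitting was bidirectional.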

[8] = BSK_BE3C_SRB: Viability Assessment in the BioMAP Diversity Plus: BE3C Assay (AID 2283028); conditions: primary human bronchial epithelial cells;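 for AC50: fitted both ways so AC50 may mark signal gain or loss versus DMSO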
In short: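 Human primary bronchial epithelial cells were exposed to test chemicals for 24 h. Total protein in parallel cultures was then measured by staining with 0.1% sulforhodamine B after 10% TCA fixation, with absorbance read at 560 nm. Activity was fitted bidirectionally against DMSO.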

[9] = read-out: Thrombomodulin, THBD (gene 7056); experiment: BSK_3C_Thrombomodulin: BioMAP Diversity Plus: 3C Assay for Thrombomodulin Biomarker Activity (AID 2283029); conditions: primary human endothelial cells (HUVEC); actives raise or lower the signal
In short: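 In a multiplexed primary-cell system, human umbilical vein endothelium received chemical and was assayed 24 h later for thrombomodulin by ELISA. Parallel cultures were SRB-stained (0.1% SRB after 10% TCA fixation, read at 560 nm) to flag cytotoxicity.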

[10] = read-out: Urokinase-type plasminogen activator receptor (uPAR), PLAUR (gene 5329); experiment: BSK_4H_uPAR: BioMAP Diversity Plus: 4H Assay for Urokinase-type plasminogen activator receptor (uPAR) Biomarker Activity (AID 2283030); conditions: primary human endothelial cells (HUVEC); actives raise or lower the signal
In short: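 Primary human umbilical vein endothelial cells were exposed to chemical for 24 h before cell-surface uPAR was quantified by ELISA. Activity was fitted bidirectionally against the DMSO negative control baseline.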

[11] = read-out: Vascular endothelial growth factor receptor 2 (Homo sapiens) (UniProt P35968); experiment: BSK_4H_VEGFRII: BioMAP Diversity Plus: 4H Assay for Vascular endothelial growth factor receptor 2 (VEGFR2) Biomarker Activity (AID 2283031); conditions: primary human endothelial cells (HUVEC); actives raise or lower the signal;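 for AC50: cell-surface VEGFR2 protein level quantified by ELISA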
In short: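 Primary human umbilical vein endothelial cells in the BioMAP 4H system were dosed with test chemical, and 24 h later VEGFRII was measured by ELISA. Activity was fitted bidirectionally against DMSO as negative control and baseline.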

[12] = read-out: Human Leukocyte Antigen - DR isotype (HLADR), HLA-DRA (gene 3122); experiment: BSK_BE3C_HLADR: BioMAP Diversity Plus: BE3C Assay for Human Leukocyte Antigen - DR isotype (HLADR) Biomarker Activity (AID 2283032); conditions: primary human bronchial epithelial cells; actives raise or lower the signal
In short: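 BioMAP BE3C format: human bronchial epithelium, 24 h compound treatment, ELISA detection of HLA-DR, with bidirectional analysis relative to DMSO.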

[13] = read-out: Vascular cell adhesion molecule 1 (VCAM1), VCAM1 (gene 7412); experiment: BSK_4H_VCAM1: BioMAP Diversity Plus: 4H Assay for Vascular cell adhesion molecule 1 (VCAM1) Biomarker Activity (AID 2283033); conditions: primary human endothelial cells (HUVEC); actives raise or lower the signal
In short: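 In this human endothelial (HUVEC) system, biomarker ELISA was run 24 h after compound addition, and total protein in parallel wells was assessed by SRB at 560 nm; DMSO served as negative control.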

[14] = read-out: Interferon-gamma inducible Protein 10 (IP10), CXCL10 (gene 3627); experiment: BSK_BE3C_IP10: BioMAP Diversity Plus: BE3C Assay for Interferon-gamma inducible Protein 10 (IP10) Biomarker Activity (AID 2283034); conditions: primary human bronchial epithelial cells; actives raise or lower the signal
In short: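 BE3C cells (human bronchial epithelial, primary); 24 h exposure; ELISA for IP-10; DMSO-referenced bidirectional fit.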

[15] = read-out: Monokine induced gamma interferon (MIG), CXCL9 (gene 4283); experiment: BSK_BE3C_MIG: BioMAP Diversity Plus: BE3C Assay for Monokine induced gamma interferon (MIG) Biomarker Activity (AID 2283035); conditions: primary human bronchial epithelial cells; actives raise or lower the signal
In short: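 hu bronchial epithelial 1° cells, 24 h cpd; MIG by ELISA; bidirectional fit, DMSO = baseline.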

[16] = read-out: Transforming growth factor beta 1 (TGFb1), TGFB1 (gene 7040); experiment: BSK_BE3C_TGFb1: BioMAP Diversity Plus: BE3C Assay for Transforming growth factor beta 1 (TGFb1) Biomarker Activity (AID 2283036); conditions: primary human bronchial epithelial cells; actives raise or lower the signal
In short: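 TGF-b1 measured via ELISA, 24 h after chemical dosing of human bronchial epithelial cells (BE3C). Overt cytotoxicity assessed in parallel by SRB (0.1%, TCA-fixed, 560 nm); analysis bidirectional relative to DMSO.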

[17] = read-out: Plasminogen activator inhibitor-1 (PAI1), SERPINE1 (gene 5054); experiment: BSK_BE3C_PAI1: BioMAP Diversity Plus: BE3C Assay for Plasminogen activator inhibitor-1 (PAI1) Biomarker Activity (AID 2283037); conditions: primary human bronchial epithelial cells; actives raise or lower the signal
In short: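 In this multiplexed primary-cell system, bronchial epithelial cells receive test chemical and are sampled at 24 h. PAI-1 is read by ELISA, with DMSO serving as negative control for bidirectional fitting.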

[18] = read-out: urokinase plasminogen activator (uPA), PLAU (gene 5328); experiment: BSK_BE3C_uPA: BioMAP Diversity Plus: BE3C Assay for urokinase plasminogen activator (uPA) Biomarker Activity (AID 2283038); conditions: primary human bronchial epithelial cells; actives raise or lower the signal
In short: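 Human primary bronchial epithelial cells were exposed to chemical for 24 h, then uPA levels were measured by ELISA. Responses were fitted bidirectionally against DMSO as negative control and baseline. Parallel SRB staining of total protein gauged overt cytotoxicity.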

[19] = read-out: Urokinase-type plasminogen activator receptor (uPAR), PLAUR (gene 5329); experiment: BSK_BE3C_uPAR: BioMAP Diversity Plus: BE3C Assay for Urokinase-type plasminogen activator receptor (uPAR) Biomarker Activity (AID 2283039); conditions: primary human bronchial epithelial cells; actives raise or lower the signal
In short: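 Chemically treated human bronchial epithelial cells (lung primary) are assayed for uPAR by ELISA after 24 h, with data fitted in both directions using DMSO as negative control.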

[20] = read-out: Interleukin-6 (IL6), IL6 (gene 3569); experiment: BSK_CASM3C_IL6: BioMAP Diversity Plus: CASM3C Assay for Interleukin-6 (IL6) Biomarker Activity for (AID 2283040); conditions: primary human coronary artery smooth muscle cells; actives raise or lower the signal

Measured: AC50

human Vitamin D Receptor (VDR), VDR (gene 7421), sequence (P11473 whole entry, looked up, the tested form may be a part): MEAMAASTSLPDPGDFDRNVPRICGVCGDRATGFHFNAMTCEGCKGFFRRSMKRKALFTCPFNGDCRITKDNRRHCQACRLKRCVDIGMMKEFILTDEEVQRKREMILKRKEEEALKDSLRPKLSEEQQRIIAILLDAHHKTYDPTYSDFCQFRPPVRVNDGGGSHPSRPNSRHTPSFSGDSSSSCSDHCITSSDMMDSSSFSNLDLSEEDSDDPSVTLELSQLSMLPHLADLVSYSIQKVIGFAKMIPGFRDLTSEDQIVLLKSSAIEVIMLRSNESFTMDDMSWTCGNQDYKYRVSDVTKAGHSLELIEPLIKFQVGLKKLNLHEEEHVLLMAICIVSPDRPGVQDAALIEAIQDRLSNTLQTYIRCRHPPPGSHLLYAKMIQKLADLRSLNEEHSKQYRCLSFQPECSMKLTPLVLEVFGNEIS

CCCCCCc1ccc(N)cc1
inactive: [1]

CC(=O)Nc1ccc(S(N)(=O)=O)cc1
inactive: [1]

CCCCC(CC)C(=O)O (stereo not drawn)
not listed: [1]
inactive: all other assays above

CCOC(OCC)C(=O)c1ccccc1
inactive: [1]

C=COC(=O)C(C)(C)CCCCCC
active: [2] 33.9 µM | [3] 34.6 µM | [4] 3.97 µM | [5] 37.8 µM | [6] 32.4 µM | [7] 34.3 µM | [9] 20 µM | [10] 32.6 µM | [11] 25.6 µM | [12] 24.8 µM | [13] 30.2 µM | [14] 33.5 µM | [17] 29.4 µM | [18] 20 µM | [20] 32 µM
inactive: [8] | [15] | [16] | [19]

COC(=O)C(F)(F)C(F)(F)C(F)(F)C(F)(F)C(F)(F)F
inactive: [1]

C=CC(=C)CC/C=C(\C)CCC=C(C)C
active: [4] 0.00695 µM
not listed: [1]
inactive: all other assays above

COc1cc(OC)nc(NC(=O)NS(=O)(=O)Nc2ccccc2C(=O)N(C)C)n1
not listed: [1]
inactive: all other assays above

CCCCCc1ccc(O)cc1
inactive: [11]
active: [2] 34.6 µM | [3] 14.5 µM | [4] 30.2 µM | [5] 12.1 µM | [6] 13.3 µM | [7] 15.8 µM | [8] 26 µM | [9] 11.7 µM | [10] 20 µM | [12] 27.2 µM | [13] 24.9 µM | [14] 16.6 µM | [15] 32.8 µM | [16] 20 µM | [17] 20 µM | [18] 27.2 µM | [19] 30.5 µM | [20] 20 µM

OCC1CCC(CO)CC1 (stereo not drawn)
inactive: [1]

OCC(CO)(CBr)CBr
not listed: [1]
inactive: all other assays above

CN(C)CCOC(c1ccccc1)c1ccccc1
active: [6] 3.97 µM | [10] 2.27 µM | [13] 2.03 µM
not listed: [1]
inactive: all other assays above

CC1CCC(CO)CC1 (stereo not drawn)
inactive: [1]

Cc1ccc(C(=O)c2ccccc2)cc1
active: [3] 31.5 µM | [5] 38.9 µM | [6] 31.2 µM | [7] 36.5 µM | [13] 30.2 µM
not listed: [1]
inactive: all other assays above

Brc1cc(Br)c(Oc2c(Br)cc(Br)c(Br)c2Br)cc1Br
inactive: [1]

C=C(c1ccc(C(=O)O)cc1)c1cc2c(cc1C)C(C)(C)CCC2(C)C
inactive: [1]

O=C(Nc1ccc(Cl)c(Cl)c1)c1cc(Cl)cc(Cl)c1O
inactive: [1]

C=CC(=O)OCCC(F)(F)C(F)(F)C(F)(F)C(F)(F)C(F)(F)C(F)(F)C(F)(F)C(F)(F)F
not listed: [1] | [5] | [16]
inactive: all other assays above
